Data from PubChem BioAssay AID894 (National Center for Advancing Translational Sciences (NCATS), 2007).
Values joined by “and” are separate entries in the source; they are usually repeats but may differ in a detail not shown here. Equal values may be shown once. The whole screen tested about 150,000 compounds, of which about 6,500 (4.3%) were called active. About 12% were inconclusive and are not listed. The entries come from a sample that favours actives as a whole. Where a structure was tested more than once in an assay, its records may differ in their call. Values without a mark were called inactive. The call rests on the fitted dose curve; in most records, active means well fitted inhibition curve with a large enough effect (not every such curve was filed as active); inconclusive means small, poorly fitted or top-dose-only effect, or another doubt; inactive means no such curve, though single readings can be large or run the other way.

Biological target: 15-hydroxyprostaglandin dehydrogenase [NAD(+)] (Homo sapiens) (UniProt P15428)
Test: qHTS Assay for Inhibitors of HPGD (15-Hydroxyprostaglandin Dehydrogenase)
Conditions: purified HPGD, NADH fluorescence kinetic, PGE2 substrate; activity change, negative = inhibition: stronger effect = lower value
Outline: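 NADH formation kinetics: reaction with 30 uM PGE2 and 1 mM NAD+ (final), 20 nM enzyme, Tris-HCl pH 8 with Tween 20, after 15 min compound preincubation at room temperature. Fluorescence change, last versus first of five reads.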
On the % scale 0 is the no-effect control and ±100 the full control effect; potency means the concentration at half of the fitted maximal effect.

Sequence of 15-hydroxyprostaglandin dehydrogenase [NAD(+)] (Homo sapiens) (P15428 whole entry, looked up): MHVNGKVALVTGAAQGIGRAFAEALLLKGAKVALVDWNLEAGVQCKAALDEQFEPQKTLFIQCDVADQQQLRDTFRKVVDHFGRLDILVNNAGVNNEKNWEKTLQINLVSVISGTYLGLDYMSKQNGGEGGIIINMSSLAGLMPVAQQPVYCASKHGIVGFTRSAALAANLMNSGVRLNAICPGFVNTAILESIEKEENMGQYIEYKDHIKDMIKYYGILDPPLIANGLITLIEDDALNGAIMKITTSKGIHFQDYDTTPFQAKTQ

| Compound | activity change, negative = inhibition | Potency |
| --- | --- | --- |
| COc1ccc(C(CCN(Cc2ccc(OC)c(OC)c2)C(=O)CCl)c2ccccc2)cc1 (stereo unspecified) |  | 10 µM (active) |
| CCn1nc(C)c(/C=N/NC(=O)Cc2ccc(Cl)cc2)c1C | -9.17% |  |
| O=C(c1cc(-c2cccs2)on1)N1CCCCC1 |  | 1.78 µM (active) |
| N#Cc1ccccc1NC(=O)COc1c(Br)cc(Br)c2cccnc12 | -10% |  |
| CN(C)/C=C/C(=O)c1ccccc1F | -27.4% |  |
| CCn1c(Cc2cccs2)nnc1SCC(=O)c1ccc(C)cc1 |  | 15.8 µM (active) |
| COc1cccc(/C=N\NC(=O)C2=NNC(=O)C2C)c1O (stereo unspecified) | -11.9% |  |
| COC(C(=O)NCc1ccccc1C)c1ccccc1 (stereo unspecified) | -8.94% |  |
| Cn1c(SCC(=O)NC2CCCCC2)nnc1-c1cc2ccccc2o1 | -3.43% |  |
| CC(Cc1cccs1)NC(=O)NC1CCCCC1 (stereo unspecified) | -17.9% |  |
| C[C@H]1Cc2c(COc3ccccc3)nc3c(c2CO1)CN(C(=O)NCc1ccco1)CC3 | -1.13% |  |
| CC(Oc1ccccc1F)C(=O)NN (stereo unspecified) | -6.91% |  |
| CC(C)c1ccc(N2CCN(C(=O)c3ccccc3NC(=O)/C=C(\C(=O)O)c3ccccc3)CC2)cc1 |  | 35.5 µM (active) |
| CNC(=S)N1CCN(c2ccccn2)CC1 | -14% |  |
| CCOC(=O)c1cccnc1NC(=O)c1ccncc1 | -2.52% |  |
| COc1ccc(-c2cn(-c3ccc(OC)cc3)c(=S)[nH]2)cc1 |  | 25.1 µM (active) |
| Cn1cnc([N+](=O)[O-])c1Nc1ccccc1O | -2.73% |  |
| CS(=O)(=O)Nc1cccc(C2=NN(S(=O)(=O)c3ccccc3)C(c3cccs3)C2)c1 (stereo unspecified) | -7.08% |  |
| O=C(CSc1ncnc2scc(-c3ccccc3)c12)NCc1ccc2c(c1)OCO2 | -13.5% |  |
| C=CCn1c(SCc2ccc(Cl)c(Cl)c2)nnc1C(CO)NC(=O)c1ccc(OC)cc1 (stereo unspecified) | -18.7% |  |
| CCc1nnc(NC(=O)c2cccs2)s1 | -9.46% |  |
| O=C1c2ccccc2C(O)N1Cc1ccccc1 (stereo unspecified) | -28.7% |  |
| Cc1nn(C)cc1/C=C1\CCC/C(=C\c2cn(C)nc2C)C1=O | -27.5% |  |
| Cc1ccc(-c2csc3nnc(SCC(=O)NCc4ccco4)n23)cc1 | -10.8% |  |

| Compound | activity change, negative = inhibition | Potency |
| --- | --- | --- |
| COc1ccc(NS(=O)(=O)c2ccc(NC(C)=O)cc2)cc1OC | -1.98% |  |
| O=C(COC(=O)CCCNC(=O)c1ccc(Cl)cc1)Nc1cc(Cl)ccc1Cl | -18.1% |  |
| CC(Oc1ccc(Cl)cc1Cl)C(=O)/C=C/N(C)C (stereo unspecified) |  | 22.4 µM (active) |
| Nc1nc(SCc2ccccc2Cl)n[nH]1 | -3% |  |
| CCCCOC(=O)c1ccc(NC(c2ccc(C)cc2)P(=O)(OC)OC)cc1 (stereo unspecified) | -21.8% |  |
| CCN1CN(Cc2ccccc2)CNC1=S | -9.5% |  |
| CN(C)S(=O)(=O)c1cc(NC(=O)CN2C(=O)NC3(CCCc4ccccc43)C2=O)ccc1Cl (stereo unspecified) | -12.7% |  |
| Cc1ccc2[nH]c(C(=O)O)c(NC(=O)c3ccccc3[N+](=O)[O-])c2c1 | -8.36% |  |
| CCOc1ccc(OCC)c(NC(=O)C2CCN(S(=O)(=O)c3c(C)noc3C)CC2)c1 | -8.5% |  |
| Cc1cccc(C)c1NC(=O)CSc1nnc(-c2ccccc2)n1Cc1ccc2c(c1)OCO2 | -8.72% |  |
| COc1ccc(-c2nc3c(c4c2C[C@H](c2ccccc2)OC4)CN(C(=O)C2CC2)CC3)c(C)c1 | -7.07% |  |
| COCCCNC(=O)COc1cc(C)c(Cl)c(C)c1 | -21.9% |  |
| CCCCN1C(=O)CCC(C(=O)O)C1c1ccc(OC)cc1 (stereo unspecified) | -3.29% |  |
| O=C(O)c1c(Br)c(Br)c(Br)c(Br)c1C1c2ccc(O)cc2Oc2cc(O)ccc21 |  | 2.51 µM (active) |
| COc1ccc(NS(=O)(=O)c2ccc(NC(=S)NC(=O)CC(C)C)cc2)cc1 | -14.4% |  |
| CSC1=N/C(=C\c2ccc3c(c2)OCO3)C(=O)S1 | -15.7% |  |
| CCC1=C/C(=C\c2ccc3c(c2)OCO3)C(=O)S1 |  | 28.2 µM (active) |
| CCCCOc1ccc(C(=O)N/C(=C/C=C/c2ccccc2)C(=O)N2CCOCC2)cc1 | -16% |  |
| COc1cc(C(=O)NC(=S)NCc2ccco2)cc(OC)c1OC | -21.9% |  |
| CC(=O)NC1C(Oc2ccc(C)cc2)OC2COC(c3ccco3)OC2C1O (stereo unspecified) | 0.675% |  |
| COC(=O)C1=C(C(=O)OC)[C@@H]2Nc3ccccc3[C@@]23C[C@@H](C(=O)OC)N(S(=O)(=O)c2ccc([N+](=O)[O-])cc2)C3=N1 | -10.9% |  |
| S=C(NCCCc1cnc[nH]1)NCCCN(Cc1ccc(Cl)c(Cl)c1)c1ccc(Br)cn1 | -8.19% |  |
| O=C(CC1NCCNC1=O)Nc1cc(Cl)cc(Cl)c1 (stereo unspecified) | -10.9% |  |
| Cc1sc2nc(CC(N)=O)[nH]c(=O)c2c1-c1ccccc1 | 1.92% |  |

| Compound | activity change, negative = inhibition | Potency |
| --- | --- | --- |
| CCCCNC(=O)CSc1nnc(-c2ccco2)n1C | -11.5% |  |
| CCn1c(COc2ccc(OC)cc2)nnc1SCC(=O)Nc1cc(OC)ccc1OC | 1.56% |  |
| O=C1OC(OC(=O)c2ccccc2Br)C(N2CCOCC2)=C1Cl (stereo unspecified) | -15.3% |  |
| O=C(Nc1ccccc1)c1ccc2c(c1)OCO2 | -29.6% |  |
| CC1(C)CC(=O)C(N=Nc2ccc(S(=O)(=O)N3CCCCCC3)cc2)=C(O)C1 |  | 25.1 µM (active) |
| CC(=O)N1c2ccccc2N(Cc2ccc([N+](=O)[O-])cc2)C(=O)C1(C)C | -6.13% |  |
| O=C(NCC1CCCO1)C(C(=O)c1ccccc1)n1cc(Cl)ccc1=O (stereo unspecified) | -7.62% |  |
| Cc1cccc(NC(=O)CN2C(=O)CNC2=O)c1 | -7.22% |  |
| O=c1[nH]nc(CSCc2ccccc2Cl)[nH]1 | -4.38% |  |
| CCCc1cc(=O)n2[nH]c(SCc3ccccc3)nc2n1 | -15.8% |  |
| CC(NC(=O)c1ccc(Cl)cc1)C(=O)N1CCCCC1 (stereo unspecified) | -4.27% |  |
| COc1cc(CCC(=O)OCC(=O)Nc2cccc(S(N)(=O)=O)c2)cc(OC)c1OC | -6.23% |  |
| Cc1noc(/C=C/N(C)C)c1S(=O)(=O)N1CCCC(C(=O)NCc2ccco2)C1 (stereo unspecified) | -17.1% |  |
| Cc1ccc(S(=O)(=O)N2CCCC2C(=O)OCc2nc3sc(C)c(C)c3c(=O)[nH]2)cc1 (stereo unspecified) | -20.7% |  |
| CSc1nc(C)cc(SC(C(C)=O)C(=O)Nc2ccccc2)n1 (stereo unspecified) |  | 25.1 µM (active) |
| C/C(=N\NC(=O)CCn1nc(C)cc1C)C(C)(C)C | -2.63% |  |
| CN(c1ccc(C(=O)N2CCc3ccccc3C2)cc1)S(C)(=O)=O |  | 14.1 µM (active) |
| Cn1c(CO)cnc1SCc1ccccc1 | 1.72% |  |
| Cn1c(=O)[nH]c(=O)c2c1nc(Br)n2CCCCSc1nc2ccccc2o1 |  | 25.1 µM (active) |
| Cc1cc(C=O)c(C)n1-c1ccc(NC2CCCCC2)c([N+](=O)[O-])c1 |  | 7.94 µM (active) |
| COc1ccccc1NC(=O)C1=C(C)NC2=C(C(=O)CCC2)C1c1ccc(C)o1 (stereo unspecified) | -4.54% |  |
| CCCCCCCC1=Cc2ccc(F)cc2C(C(C(=O)OC)C(=O)OC)N1C(=O)OC (stereo unspecified) | -2.63% and -13.1% |  |
| Cc1cccc(-c2nc3ccccc3c(=O)n2NC(=O)Cc2ccc(Cl)cc2)c1 | -9.37% |  |
| CCOc1ccc(-c2n[nH]c(=S)n2/N=C/c2cc3c(cc2[N+](=O)[O-])OCO3)cc1 |  | 3.55 µM (active) |

| Compound | activity change, negative = inhibition | Potency |
| --- | --- | --- |
| COc1ccc(C(=O)c2c(C)oc3cc([N+](=O)[O-])c(O)c([N+](=O)[O-])c23)cc1 |  | 14.1 µM (active) |
| COc1cc(NC(=S)NNC(=O)CC(C)C)c(OC)cc1Cl |  | 31.6 µM (active) |
| C[C@@]12CCC(=O)C=C1CC[C@H]1C2[C@@H](O)C[C@]2(C)[C@@H]1CC[C@@]2(O)C(=O)COC(=O)C1CCCC1 (stereo partly specified) | 2.72% |  |
| O=C1C=C(c2ccc(Cl)cc2)C(=O)N1Nc1ccccc1 |  | 22.4 µM (active) |
| Fc1ccc2nc(N3CCCCC3)sc2c1 | -12.2% |  |
| CSCCC(Nc1ccc(S(=O)(=O)N2CCOCC2)cc1[N+](=O)[O-])C(=O)OCC(=O)N(C(C)C)C(C)C (stereo unspecified) | -2.59% |  |
| Cc1ccccc1CN(c1ccc(C(=O)NCC2CCCO2)cc1)S(C)(=O)=O (stereo unspecified) | -4.02% |  |
| N#Cc1ccccc1Sc1ccccc1C(=O)OCC(=O)NC1CCCCC1 | -19.1% |  |
| CCOC(=O)Cc1csc(NC(=O)CSc2ccc(Br)cc2)n1 | -1.05% |  |
| CC(Cc1ccccc1)C(=O)N(C)Cc1ccccc1 (stereo unspecified) | -12.5% | 5.01 µM (active) |
| Cc1ccc(OCC(=O)OC(C)CN(C)Cc2ccccc2)cc1 (stereo unspecified) | -13.4% |  |
| O=C(CSc1nc2ccc([N+](=O)[O-])cc2[nH]1)c1ccc(Cl)cc1 | -4.65% |  |
| Cc1cccc(N2C(=O)C3C(c4ccccc4)OC4(C(=O)c5ccccc5C4=O)C3C2=O)c1 (stereo unspecified) | -4.94% |  |
| CC(C)CNC(=S)Nc1ccc(F)cc1 | -4.13% |  |
| COc1ccc(/C=N/NC(=O)c2ccccc2)cc1OS(=O)(=O)c1ccccc1 | -15.2% |  |
| Cc1c(NC(=O)c2cccnc2)c(=O)n(-c2ccccc2)n1C | 4.69% and -0.99% |  |
| O=C(CSc1nnc(-c2ccncc2)o1)NCc1ccc(Cl)cc1 | -1.7% |  |
| CC(C)=C1C2CCC1C1C(=O)N(NC(=O)c3ccco3)C(=O)C21 (stereo unspecified) | -7.1% |  |
| C#CCCCc1nc2ccccc2c(=O)n1N | -10.2% |  |
| CC(C)(C)c1ccc(Oc2ccc(N)cc2)cc1 |  | 28.2 µM (active) |
| CCc1nnc(NC(=O)C2CC(=O)N(c3ccc4c(c3)OCCO4)C2)s1 (stereo unspecified) | -28.3% |  |
| Cc1ccsc1/C=N/n1c(=S)[nH]nc(C)c1=O | -6.69% |  |
| CC(=O)Nc1ccn(Cc2c(F)cccc2Cl)n1 | -0.326% |  |
